Most compounds without a hit are left out; they make up all but 3.5% or so of the library.
TEAD-YAP block: TEAD-YAP interaction inhibition, primary screen, TEAD-YAP interaction inhibitor project, luminescence, HEK-TIYL cells; TEAD-Gal4/YAP UAS-luciferase luminescence; inhibition, % at 9.12 µM; actives 1.4% (n = 640,000); AID 1259422, 2018; in the data active = inhibition above about 32%
GPR151 activ: activators of human GPR151, primary screen, cell-based, PathHunter beta-arrestin, luminescence; actives 1% (n = 650,000); PathHunter beta-arrestin GPR151 cells; G-protein coupled receptor 151 (Homo sapiens), Q8TDV0; activation, % at 11.2 µM; in the data active = activation above about 4.9%
MITF primary: MITF inhibitors, primary screen, biochemical, AlphaScreen, human | Microphthalmia-associated transcription factor (Homo sapiens), O75030 | AlphaScreen MITF homodimerization, bead proximity signal | inhibition, % at 2.6 µM | actives 0.91% (n = 650,000) | AID 1259374, 2018; in the data active = inhibition above about 50%
Target sequence (O75030 whole entry, looked up): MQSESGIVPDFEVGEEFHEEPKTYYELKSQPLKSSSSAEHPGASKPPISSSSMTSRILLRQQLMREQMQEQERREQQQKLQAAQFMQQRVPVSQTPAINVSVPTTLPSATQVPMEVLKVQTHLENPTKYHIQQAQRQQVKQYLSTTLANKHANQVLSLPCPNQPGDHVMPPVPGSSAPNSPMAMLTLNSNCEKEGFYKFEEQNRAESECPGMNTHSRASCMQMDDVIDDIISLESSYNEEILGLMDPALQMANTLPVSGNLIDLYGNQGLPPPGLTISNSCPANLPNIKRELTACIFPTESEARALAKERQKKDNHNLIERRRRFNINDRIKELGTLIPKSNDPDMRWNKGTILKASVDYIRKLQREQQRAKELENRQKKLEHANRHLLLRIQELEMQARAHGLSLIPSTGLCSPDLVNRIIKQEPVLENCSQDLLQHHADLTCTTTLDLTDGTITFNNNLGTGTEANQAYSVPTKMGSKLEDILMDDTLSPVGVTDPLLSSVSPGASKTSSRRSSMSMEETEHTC
FBW7 act: FBW7 E3 ligase activators, primary screen, biochemical, AlphaScreen, human; F-box/WD repeat-containing protein 7 (Homo sapiens), Q969H0; AlphaScreen FBW7–phospho-cyclin E peptide binding, activator screen; normalized activity (activation), % at 26.1 µM; actives 0.13% (n = 650,000); AID 1259310, 2017; in the data active = normalized activity above about 1.9%;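 note: purified mutant Fbw7 with reduced substrate affinity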
Of the large screens only hits and unclear results are named; the others gave an inactive call.

O=C(NC1CCCCC1)c1cc(-c2ccccc2)on1	none
Cc1ccc(C(=O)Cn2c3ccccc3n3nc(C)nc23)cc1	TEAD-YAP block 47
O=C(c1cnn2c1NC(c1cccs1)CC2C(F)(F)F)N1CCN(C(c2ccccc2)c2ccccc2)CC1 (stereo not drawn)	none
Cc1cccc(C)c1OCC(=O)N/N=C/c1cn(C)c2ccccc12	TEAD-YAP block 50.9
COc1cc(CN2CCN(C(=O)c3cccc(OC)c3OC)CC2)cc(OC)c1O	none
COc1ccc([N+](=O)[O-])cc1CSc1nc2ccc(NC(C)=O)cc2s1	none
CC(C)(C)NC(=O)Cn1c(SCC(N)=O)nc2ccccc21	FBW7 act 2.0
O=C(COc1ccccc1)NNC(=O)c1ccc(F)cc1	none
CSc1ccc(CNC(C)(C)CO)cc1	none
CN(CC1COc2ccccc2O1)c1nnnn1-c1ccccc1 (stereo not drawn)	none
Cc1sc(NC(=O)c2cc(-c3ccc(C(C)(C)C)cc3)nc3ccccc23)c(C(N)=O)c1C	TEAD-YAP block 46
Cn1c(=O)[nH]c(=O)c2c1nc(Br)n2CCc1ccccc1	none
Cc1cc(/C=C2\Sc3ccccc3N2C)cc(C)[n+]1N(C)C	TEAD-YAP block 78
CC(C)CCNC(=O)CN(C(=O)c1snc(C(N)=O)c1N)c1ccccc1F	FBW7 act 2.1
Cc1ccc2c(CC(=O)Nc3sc4c(c3C(N)=O)CCCC4)coc2c1	none
c1ccc(Cn2nnnc2-c2ccc(Nc3nccc(-c4cccc(N5CCOCC5)c4)n3)cc2)cc1	FBW7 act 2.0
NC(=O)C1CCN(C(=O)C2CCN(S(=O)(=O)N3CCOCC3)CC2)CC1	none
COc1ccc(OCCn2cc(C(=S)N3CCOCC3)c3ccccc32)cc1	TEAD-YAP block 32
O=C(NCCOc1ccc(Cl)cc1)c1cccc(C(=O)NCCOc2ccc(Cl)cc2)c1	none
COc1cc(C(=O)N2CCN(Cc3ccccc3F)CC2)cc(OC)c1OC	none
O=C(c1ccc(S(=O)(=O)N2CCCC2)cc1)n1nnc2ccccc21	none
CCOC(=O)CSCc1nc(-c2ccc(C)cc2)oc1C	TEAD-YAP block 80
CN(C)CCCn1c(SCC(N)=O)nnc1-c1ccncc1	none
CN1CCCN(Cc2ccccc2F)CC1	none
Cc1cnc(Nc2ccc3ncccc3c2)nc1Nc1ccc(N2CCOCC2)cc1	TEAD-YAP block 47.1
COc1cc(C(=O)N/N=C(\C)Cc2ccccc2)cc(OC)c1OC	TEAD-YAP block 58
CCc1c(C)sc2ncn3c(=O)n(CCN4CCCC4)nc3c12	FBW7 act 21
c1cn2c(-c3ccoc3)cnc2c(Nc2ccc3[nH]ccc3c2)n1	TEAD-YAP block 81.1
Cc1cc(C(=O)Nc2ccccc2C(N)=O)c2c(C)nn(-c3ccccc3)c2n1	none
Nc1c(Br)cc(O)c2c1C(=O)c1ccccc1C2=O	none
CCCOc1ccc(/C(O)=C2/C(=O)C(=O)N(CCCN(C)C)C2c2ccc(C(C)(C)C)cc2)c(C)c1 (stereo not drawn)	none
C[C@H](Nc1ccc(C(F)(F)F)cc1[N+](=O)[O-])C(=O)Nc1nc2ccccc2[nH]1	TEAD-YAP block 32
O=C(Nc1c(F)cccc1F)c1cn(-c2ccc(F)cc2F)c(=O)c2ccccc12	none
COc1ccc(CCNc2nc(-c3ccc(C(=O)N4CCN(C)CC4)cc3)nc3c2ncn3-c2ccccc2)cc1	TEAD-YAP block 41
CN=c1scc(-c2ccccc2F)n1/N=C/c1ccsc1	TEAD-YAP block 99
CC(C)(C)OC(=O)C1C(=O)CC(C)(O)C(C(=O)OC(C)(C)C)C1/C=C/c1ccccc1 (stereo not drawn)	none
COc1ccc(C2C(C(=O)Nc3cc(C)on3)c3ccccc3C(=O)N2c2ccc(OC)cc2)cc1 (stereo not drawn)	none
COc1cc2nc(CN3CCN(c4ccccn4)CC3)[nH]c(=O)c2cc1OC	TEAD-YAP block 72.9
CCCCSc1nnc2c(n1)OC(c1ccccc1OC)Nc1ccccc1-2 (stereo not drawn)	none
Nc1ccc(-c2cnn3c(NCc4cccs4)ccnc23)cc1	TEAD-YAP block 71
CNC(=O)CN(c1cc(C(F)(F)F)ccc1Cl)S(C)(=O)=O	none
Cc1ccc2nc(C(F)(F)F)c(C(=O)NCc3cccnc3)n2c1	none
Cc1ccc(C)c(-c2csc(NC(=O)c3cc([N+](=O)[O-])ccc3Cl)n2)c1	TEAD-YAP block 53
CNC(=O)CSc1nnc(-c2cccnc2)n1CCc1ccccc1	none

Bioassay records deposited in PubChem by The Scripps Research Institute Molecular Screening Center.
